Screening results deposited in PubChem by National Center for Advancing Translational Sciences (NCATS).
Epigenetic reg: Quantitative High-Throughput Screen for Regulators of Epigenetic Control. murine LDR cells, GFP reporter derepression, 30 h. Potency, µM (doses to about 53.9 µM), for the others: at the highest dose GFP activation, most hits filed as activators. hit rate 0.2% among 280,000; further: potency means the concentration at half of the fitted maximal effect; % of control where 0% means no effect; nearly all actives have a fitted effect of over 60% in size
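Readout is the number of GFP-expressing murine LDR cells, counted by cytometry following washing. Cells were treated with compound for 30 h at 37 C; the stably integrated CMV-GFP locus is normally silent.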
Vif-APOBEC3F blk: qHTS for Inhibitors of Vif-A3F Interactions: qHTS. HeLa A3F-eYFP + Vif (tagged APOBEC3F with the HIV-1 protein that degrades it), YFP fluorescence increase. Potency, µM (top dose mostly 46.1 µM), for the others: top-dose activity, negative = active. hit rate 0.2% among 390,000; further: potency means the concentration at half of the fitted maximal effect; % of control where 0% means no effect; nearly all actives have a fitted effect of over 65% in size
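Fluorescence increase (Ex 488/Em 500-530) after overnight compound treatment at 37 deg C flags inhibition of Vif-driven A3F-eYFP loss in stable HeLa A3F-eYFP/Vif cells seeded overnight beforehand.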
Vif-A3G inh: qHTS for Inhibitors of Vif-A3G Interactions: qHTS. DNA dC->dU-editing enzyme APOBEC-3G (Homo sapiens), Q9HC16. HeLa A3G-eYFP + Vif (tagged APOBEC3G with the HIV-1 protein that degrades it), YFP fluorescence, overnight. Potency, µM (top dose mostly 46.1 µM), inactives show at the top dose activity, negative = active, usual class: inhibitors. hit rate 0.076% among 410,000. AID 602310, 2012; further: potency means the concentration at half of the fitted maximal effect; on the % scale 0 is the no-effect control and ±100 the full control effect; nearly all actives have a fitted effect of over 60% in size
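Read-out is eYFP fluorescence (Ex 488/Em 500-530) from Vif-expressing HeLa A3G-eYFP cells; more signal means A3G escaped Vif-mediated degradation. Cells plated overnight, compound pinned in, incubated overnight at 37 deg C.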
CBFb RUNX1 block: qHTS Assay for Compounds Blocking the Interaction Between CBF-beta and RUNX1 for the Treatment of Acute Myeloid Leukemia; 230,000 tested, under 10 active; AlphaScreen CBFb-His/RUNX1-biotin binding, biochemical; Potency, µM (top dose mostly 59.8 µM), for the others: at the top dose activity, negative = inhibition, actives largely listed as inhibitors; AID 1477, 2009; further: % of control where 0% means no effect
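Bead-based AlphaScreen assay; binding partners His-tagged CBF-beta and biotinylated RUNX1 at 30 nM each. Compound exposure 15 min after a 20-min protein preincubation; bead step 90 min; all steps at room temperature.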
PTAP TSG101 blk: qHTS Assay for Iinhibitors of HIV-1 Budding by Blocking the Interaction of PTAP/TSG101; Fluorescence polarization, FITC-PTAP peptide / Tsg101 binding; Potency, µM (doses to about 115 µM), without a hit: at the highest dose activity change, negative = inhibition, usual class: inhibitors; 340,000 tested, under 10 active; active means well fitted inhibition curve with a large enough effect in the main read-out, with a control signal flat, not every such curve was filed as active; inconclusive means small, poorly fitted or top-dose-only effect, or effect the other way, or a change in a side signal; inactive means no such curve, though single readings can be large or run the other way; further: potency means the concentration at half of the fitted maximal effect; % of control where 0% means no effect
Target sequence (Q99816 whole entry, looked up): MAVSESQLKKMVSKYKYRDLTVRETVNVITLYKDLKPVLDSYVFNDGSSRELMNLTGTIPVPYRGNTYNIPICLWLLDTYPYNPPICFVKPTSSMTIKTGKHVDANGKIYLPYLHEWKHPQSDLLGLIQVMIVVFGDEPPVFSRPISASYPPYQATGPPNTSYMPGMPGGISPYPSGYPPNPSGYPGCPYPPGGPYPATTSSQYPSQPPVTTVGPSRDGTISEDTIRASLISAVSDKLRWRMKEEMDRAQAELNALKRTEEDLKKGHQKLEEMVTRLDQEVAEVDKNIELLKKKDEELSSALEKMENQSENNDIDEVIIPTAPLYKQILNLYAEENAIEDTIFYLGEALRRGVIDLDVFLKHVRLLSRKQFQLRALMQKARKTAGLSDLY
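Tsg101 binding domain (10 uM final) was mixed with compound and a FITC-labeled PTAP peptide (50 nM final) in HEPES pH 7.5 buffer with NaCl, Tween 20, EDTA and TCEP; fluorescence polarization was read after 20 min at r.t.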
MBNL1 CUG block: qHTS Assay for Inhibitors of MBNL1-poly(CUG) RNA binding; Muscleblind-like protein 1 (Homo sapiens), Q9NR56; TR-FRET MBNL1-His/biotin-(CUG)12 binding, 665/545 ratio; Potency, µM (titrated, usually from 57.5 µM), without a hit: at the top dose activity change, negative = inhibition, actives largely listed as inhibitors; hit rate 0.036% among 280,000; AID 2675, 2010; active means well fitted inhibition curve with a large enough effect in the signal ratio, with a control signal flat, not every such curve was filed as active; inconclusive means small, poorly fitted or top-dose-only effect, or effect the other way, or a change in a side signal; inactive means no such curve, though single readings can be large or run the other way; the % refers to the signal ratio; further: potency means the concentration at half of the fitted maximal effect; on the % scale 0 is the no-effect control and ±100 the full control effect
Target sequence (Q9NR56 whole entry, looked up): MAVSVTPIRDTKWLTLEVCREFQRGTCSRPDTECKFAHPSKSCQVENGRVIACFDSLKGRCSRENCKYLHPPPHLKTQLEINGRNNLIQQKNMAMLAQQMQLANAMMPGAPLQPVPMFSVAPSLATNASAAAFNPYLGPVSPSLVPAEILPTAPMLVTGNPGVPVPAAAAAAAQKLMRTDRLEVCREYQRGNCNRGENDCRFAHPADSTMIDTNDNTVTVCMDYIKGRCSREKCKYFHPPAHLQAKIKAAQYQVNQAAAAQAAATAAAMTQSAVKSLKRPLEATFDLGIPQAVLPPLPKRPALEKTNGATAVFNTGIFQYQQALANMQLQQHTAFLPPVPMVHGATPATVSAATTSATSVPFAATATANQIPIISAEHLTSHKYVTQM
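Ratiometric TR-FRET (665 over 545 nm, excitation 340 nm) tracks disruption of MBNL1-His/biotin-(CUG)12 complex after 60 min at room temperature, with compounds at 92 nM to 58 uM final.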
An asterisk follows results filed as active; ? = inconclusive; . = no result given; [ ] = remark or other dose. Rows were chosen to be rich in hits. Some 0.37% of all compounds tested hit in one or more screens of this group. Unless noted, the call rests on the fitted dose curve; in most records, active means well fitted curve in the direction sought with a large enough effect; inconclusive means small, poorly fitted or top-dose-only effect, or another doubt; inactive means no such curve, though single readings can be large; an effect the other way counts as inactive or inconclusive.

SMILES	Epigenetic reg	Vif-APOBEC3F blk	Vif-A3G inh	CBFb RUNX1 block	PTAP TSG101 blk	MBNL1 CUG block
Cc1ccc(Cl)c2c(N=Nc3ccccc3)c(O)[nH]c12	.	8.91µM*	-13.3%	.	?	-10.6%
CCOC(=O)Cn1c(=O)c(-c2ccccc2N)nc2ccccc21	1.0%	-12.8%	-3.6%	3.3%	-7.0%	?
Cc1c(Cn2cnc3c(cnn3C(C)(C)C)c2=O)cccc1C(F)(F)F	.	.	-3.5%	.	.	.
COc1cc(/C=C2\CC(C(C)(C)C)C/C(=C\c3cc(OC)c(OC)c(OC)c3)C2=O)cc(OC)c1OC (stereo not given)	.	?	8.91µM*	.	-4.9%	-10.9%
N#Cc1c(C(F)(F)F)cc(-c2ccco2)nc1SCc1ccncc1	13.3%	?	?	1.7%	2.1%	9.1%
O=C(C[n+]1cccc(Cl)c1)c1ccc(O)c(O)c1	.	.	-1.1%	.	.	.
CCN1/C(=C/c2cc[n+](C)cc2)C=Cc2cc(C)ccc21	?	12.6µM*	?	-9.7%	0.6%	?
CN1/C(=C\C=C(C#N)C#N)C(C)(C)c2ccccc21	25.1µM*	11.2µM*	-2.3%	8.5%	?	-2.9%
CN(C)c1ccc(/C=C2\SC(N3CCCCC3)=NC2=O)cc1	.	22.4µM*	?	.	?	?
N#C/C(=C\c1cc([N+](=O)[O-])c(N2CCOCC2)cc1N1CCOCC1)c1nc2ccccc2[nH]1	2.2%	0.9%	2.3%	?	-4.1%	?
Cc1ccc(CNc2nc3ccc(Cl)cc3n3nnnc23)cc1	?	7.08µM*	2.6%	.	.	.
C[C@@H]1NC(=O)N[C@@H]1CCCCCC(=O)O	.	-1.5%	1.6%	.	-5.5%	.
CC(OC(=O)/C(C#N)=C/c1ccc(N(C)C)cc1)C(=O)N(C)Cc1ccccc1 (stereo not given)	.	22.4µM*	?	.	?	5.4%
O=c1c2ccccc2sc2ccc(NCCCN3CCOCC3)cc12	.	22.4µM*	?	.	0.9%	.
CCCCOc1ccc2c(c1)/C(=C(\C(Cl)=C(Cl)Cl)[N+](=O)[O-])N2	-0.3%	22.4µM*	?	5.0%	?	18.3%
N#C/C(=C\N1CCN(Cc2ccc3c(c2)OCO3)CC1)c1nc2ccccc2s1	?	28.2µM*	?	?	?	4.9%
Cc1[nH]c2ccccc2c1/C=C/c1cc[n+](C)cc1	14.1µM*	?	3.16µM*	-3.7%	?	?
COc1ccc2[nH]cc(C(=O)CN3CC(C)CC(C)C3)c2c1 (stereo not given)	.	-15.9%	-0.9%	.	-1.3%	-8.7%
CCCCN(CCCNC(=O)c1cc(Nc2cccc(SC)c2)nc2ccccc12)Cc1ccccc1	35.5µM*	-0.5%	?	.	.	.
CN1C(=O)c2cccc(NCCCN3C(=O)c4ccccc4C3=O)c2C1=O	?	25.1µM*	-0.5%	5.9%	?	?
Cc1cc(/C=C2\SC(=S)N(Cc3ccco3)C2=O)c(C)n1-c1cccnc1	22.4µM*	11.2µM*	5.62µM*	-6.2%	?	11.0%
CCCOC(=O)/C(=C\c1ccc([N+](=O)[O-])o1)NC(=O)c1ccccc1	0.0%	7.08µM*	?	-6.3%	-1.1%	?
O=C(N/N=C/C=C/c1ccco1)c1ccncc1	3.0%	11.2µM*	2.7%	-5.6%	-1.5%	?
CN1CCN(c2ccnc(N(C)CCCCCCN)n2)CC1	.	.	2.2%	.	.	.
CN(C)c1ccc(/C=C/c2ccc3ccccc3n2)cc1	?	?	-19.3%	?	-4.8%	17.0%
SMILES	Epigenetic reg	Vif-APOBEC3F blk	Vif-A3G inh	CBFb RUNX1 block	PTAP TSG101 blk	MBNL1 CUG block
Cc1ccccc1NC(=O)c1sc2nc3c(cc2c1N)CN(Cc1ccccc1)CC3	4.4%	.	.	.	.	.
Cc1c(N2C(=O)/C(=C/c3ccc(N(C)C)cc3)N(C)C2=S)c(=O)n(-c2ccccc2)n1C	.	10µM*	?	.	30.4%	.
COc1ccc(OC)c(NC(=O)c2cc(-c3cc(C)cc(C)c3O)n[nH]2)c1	.	11.2µM*	-0.3%	.	-1.8%	5.1%
Cc1ccccc1Oc1nc2ccccn2c(=O)c1/C=C(\C#N)c1nc2ccccc2[nH]1	11.2µM*	.	.	.	.	.
O=C(NC(=S)Nc1ccc(N2CCOCC2)c(Cl)c1)c1cncc(Br)c1	0.0%	-1.8%	0.2%	0.3%	-6.5%	.
Cc1ccc(S(=O)(=O)Nc2nc3n(n2)C(c2ccc(Cl)cc2)C=C(c2ccccc2)N3)cc1 (stereo not given)	-5.3%	?	-28.0%	.	.	.
CCOC(=O)CC(=O)CSc1nc2ccc(C)cc2cc1C#N	-0.1%	0.4%	-1.1%	-11.0%	?	?
Cc1[nH]c2ccccc2c1C(=O)COC(=O)c1ccccc1SCC(=O)N1CCCC1	.	.	0.6%	.	.	.
Fc1ccc(CNc2nc3ccc(Cl)cc3n3nnnc23)cc1	?	7.94µM*	-11.6%	.	.	.
COc1ccc2[nH]c(C)cc2c1	.	.	0.0%	.	.	.
CCOC(=O)/C=c1/s/c(=C/c2ccc3cc(OC)ccc3c2)c(=O)n1CC(=O)NCC1CCCO1 (stereo not given)	.	7.08µM*	-0.3%	.	?	.
COc1ccc(NC(=O)/C(C#N)=C/c2ccc(Br)o2)cc1	0.5%	-15.5%	-2.7%	?	-3.5%	?
O=c1[nH]/c(=C/c2ccc3c(c2)OCO3)c(=O)[nH]/c1=C/c1ccc2c(c1)OCO2	.	.	3.8%	.	.	.
C/C(CCc1ccc2c(c1)OCO2)=N\NC(=S)NC(C)C	?	12.6µM*	0.5%	-1.4%	1.2%	.
CC(C)n1cc(/C=C/c2cc[n+](C)cc2)c2ccccc21	.	-497.9%	3.98µM*	.	?	?
Cc1ccc(-c2nc(C=Nc3ccc(O)cc3)c(O)o2)cc1	?	25.1µM*	?	-18.7%	?	17.0%
CCCCN1/C(=C/c2ccc3ccccc3[n+]2CC)Sc2ccccc21	3.16µM*	?	?	-3.7%	11.8%	?
Oc1cc2cc(-c3csc(-c4ccc(F)cc4)n3)cc3c2n1CCC3	.	.	0.5%	.	.	.
COc1ccccc1CNc1nc2ccc(C)cc2n2nnnc12	?	12.6µM*	-2.9%	.	.	.
CCn1nc(-c2ccccc2C)nc2c(=O)n(C)c(=O)nc1-2	.	.	-14.0%	.	.	.
CC(C)(C)NC(=S)NNC(=O)c1cccc(Br)c1	17.8µM*	-4.2%	2.1%	0.1%	-5.3%	0.6%
CCOc1ccc2c(c1)/C(=C(\C(Cl)=C(Cl)Cl)[N+](=O)[O-])N2	0.1%	?	?	-4.5%	?	?
